# Source: PubChem BioAssay (National Center for Advancing Translational Sciences (NCATS))
# GLA inh pH 4.5: alpha-galactosidase A (human) inhibition, pH 4.5; purified enzyme, 4-MU-alpha-Gal fluorescence, pH 4.5; 230,000 tested, under 10 active; activity change, negative = inhibition, % at 105 µM; AID 1467;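 note: 0% = full activity with enzyme and -100% = basal without enzyme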
# HPGD inh: inhibitors of human 15-hydroxyprostaglandin dehydrogenase (HPGD) | AID 894 | actives 4.3% (n = 150,000) | Potency, µM, inactives show at the highest dose activity change, negative = inhibition, usual class: inhibitors | P15428 | purified HPGD, NADH fluorescence kinetic, PGE2 substrate; active = well fitted inhibition curve with a large enough effect, not every such curve was filed as active; inconclusive = small, poorly fitted or top-dose-only effect, or another doubt; inactive = no such curve, though single readings can be large or run the other way; note: potency is the fitted concentration of half-maximal effect
# Target sequence (P15428 whole entry, looked up): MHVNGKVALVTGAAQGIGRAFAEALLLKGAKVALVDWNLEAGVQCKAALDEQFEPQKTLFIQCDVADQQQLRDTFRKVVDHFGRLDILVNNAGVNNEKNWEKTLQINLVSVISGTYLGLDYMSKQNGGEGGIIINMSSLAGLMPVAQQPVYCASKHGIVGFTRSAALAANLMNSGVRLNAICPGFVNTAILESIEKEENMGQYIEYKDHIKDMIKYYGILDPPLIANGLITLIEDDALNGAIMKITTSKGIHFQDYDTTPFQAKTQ
#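 NADH formation kinetics: reaction with 30 uM PGE2 and 1 mM NAD+ (final), 20 nM enzyme, Tris-HCl pH 8 with Tween 20, after 15 min compound preincubation at room temperature. Fluorescence change, last versus first of five reads.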
# PNC assembly inh: blocks assembly of the perinucleolar compartment; PC3M PTB-GFP, PNC prevalence imaging, 16 h; hits give low values; activity change (PNC), negative = inhibition, % at 10 µM; actives 3.1% (n = 140,000);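 active = readout at or below -70, meaning at least 70% loss of cells showing the perinucleolar compartment, a nuclear body marking cancer cells; inconclusive = readout between -30 and a set limit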;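 note: plate controls were DMSO wells for no effect and camptothecin positive control wells for full effect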
#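 Read-out is percentage of cells bearing a perinucleolar compartment, from automated 20x imaging of fixed, Hoechst-stained PC3M PTB-GFP cells. Cells were seeded 4 h, then exposed 16 h to compound (23 nl of library stock) in duplicate plates.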
# aGal spleen mod: inhibitors or activators of human alpha-galactosidase in spleen homogenate. P06280. actives 0.008% (n = 240,000). human spleen homogenate, 4MU-alpha-Gal fluorescence, 40 min. Potency, µM (series often up to 80 µM), inactives show at the highest dose activity change, negative = inhibition, most hits filed as inhibitors;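 note: potency is the fitted concentration of half-maximal effect; 0% = enzyme with vehicle and -100% = no enzyme basal signal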
# Target sequence (P06280 32-429 limits assumed): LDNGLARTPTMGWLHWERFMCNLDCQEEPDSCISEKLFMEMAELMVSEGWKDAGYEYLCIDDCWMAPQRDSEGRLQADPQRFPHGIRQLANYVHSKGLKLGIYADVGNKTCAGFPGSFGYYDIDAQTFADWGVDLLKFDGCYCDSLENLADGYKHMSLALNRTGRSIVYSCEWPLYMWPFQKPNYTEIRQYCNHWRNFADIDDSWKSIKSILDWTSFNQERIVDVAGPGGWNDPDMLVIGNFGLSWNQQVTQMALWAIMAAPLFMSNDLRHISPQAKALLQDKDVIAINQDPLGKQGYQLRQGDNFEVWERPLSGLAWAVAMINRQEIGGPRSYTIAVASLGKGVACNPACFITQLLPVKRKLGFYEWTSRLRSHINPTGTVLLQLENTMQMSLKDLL
#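 Spleen homogenate 1 ug + cpd (titration) + 4-MU-alpha-D-galactopyranoside 1 mM; 37C 40 min; 50 mM citrate/phosphate pH 5.0, 0.01% Tween-20; stop pH 10; fluorescence 365/440; AC50 via Hill.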
# 12-hLO inh: inhibitors of human 12-lipoxygenase (ALOX12) | P18054 | purified 12-hLO, xylenol orange hydroperoxide absorbance | Potency, µM (top dose mostly 57.1 µM), inactives show at the top dose activity change, negative = inhibition, usual class: inhibitors | actives 0.12% (n = 150,000); note: potency is the fitted concentration of half-maximal effect; nearly all actives have a fitted effect of over 55% in size
#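 150 nM 12hLO, 25 mM Hepes pH 7.0 + 0.01% Triton X-100; cpd preinc 15 min RT; 40 uM arachidonic acid, 30 min RT; Fe-XO 30 min; A573/A405 ratio as read-out.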
# ALDH1A1 block: blocks purified human ALDH1A1 activity; Potency, µM (series often up to 75.3 µM), without a hit: top-dose activity, negative = inhibition, usual class: inhibitors; P00352; Purified ALDH1A1, NADH fluorescence, propionaldehyde substrate; actives 7.3% (n = 220,000); active = well fitted inhibition curve with a large enough effect, not every such curve was filed as active; inconclusive = small, poorly fitted or top-dose-only effect, or another doubt; inactive = no such curve, though single readings can be large or run the other way;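 note: potency is the fitted concentration of half-maximal effect; plate controls were no enzyme wells and a reference inhibitor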
# * marks the source's active call; other numbers are inactive results; ? = inconclusive; . = not tested or not shown; [ ] = dose if it differs, or a comment. A selection: hits, their analogues and other compounds. The true share with any hit is near 10%. Unless noted, calls come from the whole dose curve; as a rule, active = well fitted curve in the direction sought with a large enough effect; inconclusive = small, poorly fitted or top-dose-only effect, or another doubt; inactive = no such curve, though single readings can be large; an effect the other way counts as inactive or inconclusive. Unless noted, % is set by controls: 0 for no effect and ±100 for the full control effect.
SMILES,GLA inh pH 4.5,HPGD inh,PNC assembly inh,aGal spleen mod,12-hLO inh,ALDH1A1 block
CC(C)(C)C(=O)CNS(=O)(=O)c1ccc(S(=O)(=O)NC2CCCC2)cc1,-4,-2%,-82*,-14%,1%,?
CSc1nc2c(c(=O)[nH]1)C(c1ccccc1Cl)CC(=O)N2 (configuration not stated),-2,.,.,-3%,.,13µM*
Nc1nc(SCc2ccc(Cl)cc2Cl)nc2nc3c(cc12)CCCC3,-8,-28%,-83*,7%,1%,3%
[N-]=[N+]=Nc1ccc(C(=O)CSC[C@@H](NC(=O)CC[C@@H](N)C(=O)O)C(=O)NCC(=O)O)cc1,.,.,.,.,-2%,.
CN1CCc2c(sc3c2C(=O)NC(c2ccc(-c4ccc(Cl)cc4)o2)N3)C1 (configuration not stated),-12,.,.,8%,.,?
Cn1cnnc1Sc1ccc(C(=O)NCCC23CC4CC(CC(C4)C2)C3)cc1[N+](=O)[O-],9,-5%,-6,-2%,-28%,2.8µM*
CC1CCCCN1S(=O)(=O)c1ccc(N(C(=O)c2cnccn2)C(C(=O)NC2CCCCC2)c2cccs2)cc1 (configuration not stated),0,-8%,-26,-6%,0%,8.9µM*
O=S(=O)(NN=C1CCCCC1)c1ccccc1,-16,.,.,7%,.,-1%
COCc1cc(O)c(O)c(O)c1-c1c(COC)cc(O)c(O)c1O,.,.,.,5%,.,?
COc1ccccc1CN1CCCC2(CCN(S(=O)(=O)c3ccccc3)CC2)C1,.,-3%,.,-3%,4%,2%
O=C1/C(=C/c2cccs2)SC(=S)N1c1ccccc1,5,-7%,6,1%,-4%,9%
COc1ccc(-n2c(=O)c(C)nc3cnc(Nc4ccccc4)nc32)cc1,.,-6%,.,3%,1%,-4%
CN(C(=O)c1ccccc1Cl)C1CCCCC1,-10,28µM*,?,-11%,1%,1%
COc1ccc(NS(=O)(=O)c2ccc3c(c2)n(C)c(=O)n3C)cc1,-4,16µM*,-10,3%,1%,-10%
COc1ccccc1NC(=S)N(CCCN1CCOCC1)Cc1cccs1,3,.,.,-13%,.,-16%
CS(=O)(=O)N1CCN(C(=O)c2ccc(Cl)s2)CC1,2,.,.,-8%,.,-5%
CC(=O)Oc1ccc(N2C(=O)C3C(C2=O)C2C=CC3C23CC3)cc1[N+](=O)[O-] (configuration not stated),3,.,.,2%,.,7.9µM*
O=P(O)(O)OC(CO)CO,.,.,.,4%,.,.
COc1cccc(-c2noc(Cn3nc(C)c([N+](=O)[O-])c3C)n2)c1,-9,25µM*,13,-2%,-18%,-8%
CCCN1C(=O)/C(=C\c2nc3ccccc3c(=O)[nH]2)c2ccccc21,-6,.,.,2%,.,4.5µM*
CC1=C(Sc2nc3ccccc3[nH]2)C(=O)NC(C)(C)C1,-4,-4%,5,1%,2%,2%
O=C(O)c1ccccc1Nc1cc(Cl)cc(Cl)c1,.,.,.,-2%,.,.
COc1ccc(C(=O)N2CCN(c3ncnc4c(-c5ccccc5)nsc34)CC2)cc1,3,?,-27,-1%,3%,2.8µM*
COC(=O)[C@@]1(Cc2ccccc2)[C@H]2c3cc(C(=O)N4CCCC4)n(Cc4ccccn4)c3C[C@H]2CN1C(=O)c1ccccc1,-4,-9%,.,6%,-3%,-5%
COC(=O)N1C2=C(c3ccccc3[C@@H]1CC(=O)Nc1ccc3cc4ccccc4cc3c1)[C@@H]1C(=O)N(c3ccccc3)C(=O)[C@@H]1[C@H](C)C2,-5,-13%,.,7%[17.5 µM],-5%[11.4 µM],-5%[13.5 µM]
SMILES,GLA inh pH 4.5,HPGD inh,PNC assembly inh,aGal spleen mod,12-hLO inh,ALDH1A1 block
O=C(C1CCN(S(=O)(=O)c2ccc(-n3cnnn3)cc2)CC1)N1CCN(c2ccccc2)CC1,-6,-9%,?,1%,-4%,28µM*
CN[C@H]1[C@@H](O[C@@H]2[C@H](O[C@@H]3[C@@H](O)[C@@H](O)[C@@H](N=C(N)N)[C@@H](O)[C@@H]3N=C(N)N)O[C@H](C)[C@@]2(O)C=O)O[C@@H](CO)[C@@H](O)[C@H]1O,-3,-4%,.,-16%[29.1 µM],1%[25.6 µM],1%[20.9 µM]
CC1CCN(C(=S)c2ccc([N+](=O)[O-])cc2)CC1,2,22µM*,-8,-27%,-5%,?
C=CCNC(=O)CCCOc1ccc(C)cc1,-2,7.1µM*,21,-2%,-1%,6%
CC(C)CSc1ncc(-c2cccc(C(F)(F)F)c2)cn1,3,-14%,47,-10%,-2%,22µM*
O=C(O)CC1(CC(=O)Nc2ccc3ccccc3c2)CCCCC1,-3,4µM*,-1,11%,-2%,?
Cc1cc(C)n(C(=O)c2cc3c(s2)CCCC3)n1,-1,-18%,12,6%,-4%,20µM*
COc1ccccc1C(=O)NNC(=O)c1ccccc1[N+](=O)[O-],-10,-3%,?,5%,-1%,12%
CC(C)(C)C(=O)NC(=S)Nc1sc2c(c1C(N)=O)CCC2,6,.,.,9%,.,2µM*
O=C(Cc1ccccc1)N1CCN(C(=O)c2ccco2)CC1,4,-3%,6,0%,1%,20µM*
NC(=O)[C@@H]1CCNc2c(I)cc([N+](=O)[O-])cc2C(=O)N[C@@H](CO)C(=O)N[C@@H](Cc2ccc(O)cc2)C(=O)N1,9,-17%,12,3%,-25%,-6%
O=C(O)COc1ccc2c(-c3ccccc3)cc(=O)oc2c1,3,18µM*,?,-1%,5%,?
c1ccc(-c2nnc(SCC3CCCCO3)nc2-c2ccccc2)cc1 (configuration not stated),-19,.,.,1%,.,?
CCOC(=O)c1cnc(SCc2cccc3ccccc23)nc1N,-6,28µM*,2,-2%,6%,?
COC(=O)CCCNS(=O)(=O)c1ccc2ccccc2c1,-10,0%,-19,6%,1%,?
O=C(c1cnccn1)N1CCC2(CCN(Cc3ccncc3)CC2)CC1,.,-11%,.,-1%,-2%,0%
O=C(NCC1CCCO1)c1ccc(COc2ccc(Cl)cc2)cc1 (configuration not stated),1,.,.,4%,.,5%
Cc1ccc(C)c(NC(=S)c2ccccn2)c1,3,28µM*,21,7%,-23%,?
O=C(CSc1ccc(F)cc1)N1CCN(S(=O)(=O)c2ccccc2)CC1,-4,.,.,4%,.,2.8µM*
CN(NC1CC(=O)N(c2ccccc2)C1=O)c1ccccc1 (configuration not stated),-14,-28%,?,2%,-2%,?
CCN1CC2=C(OC(N)=C(C#N)C2c2cccs2)/C(=C/c2cccs2)C1 (configuration not stated),-3,-14%,-26,-9%,-17%,18µM*
O=C(CSc1nncs1)N1c2ccccc2Sc2ccccc21,-11,-8%,-18,4%,-3%,10µM*
COCCNC(=O)Cn1cc(C(=S)N2CCOCC2)c2ccccc21,4,.,.,5%,.,32µM*
